Sampled rows, rich in hits. Any-hit rate of the full collection: about 19%.
KB-3-1 cytotox = kills parental KB-3-1 adenocarcinoma cells; Potency, µM (highest dose often 46.1 µM), usual class: cytotoxic; hit rate 1.4% among 400,000; KB-3-1 viability, CellTiter-Glo ATP luminescence, 72 h; AID 1347075; note: nearly all actives have a fitted effect of over 60% in size
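Cells are dispensed, compounds pinned in, plates held at 37 °C for 72 h, then CellTiter-Glo is added and luminescence read after 10 minutes. Cell line: parental KB-3-1 in phenol-red-free DMEM, 10% FBS.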
HT1080 IDH1KD tx = HT-1080 IDH1 knockdown cell toxicity (counter line). hit rate 2% among 360,000. HT-1080 IDH1 knockdown viability, ATP luminescence, 48 h. Potency, µM (series often up to 46.1 µM), for inactives: top-dose activity, negative = toxicity, actives largely listed as cytotoxic;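 note: 0% = DMSO wells and -100% = cell-free medium wells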
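In this qHTS, HT-1080 cells depleted of IDH1 are exposed for 48 h at 37 °C to compound titrations. Toxicity is scored from CellTiter-Glo luminescence, with DMSO as full viability and medium alone as none.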
DT40 TDP1 CPT = growth inhibition of DT40 Tdp1-/-;hTDP1 cells with camptothecin (screen for TDP1 inhibitors); hit rate 12% among 420,000; chicken DT40 Tdp1-/-;hTDP1 cells + 20 nM CPT, ATP luminescence, 48 h; Potency, µM (doses to about 46.2 µM), without a hit: top-dose activity change, negative = growth inhibition, most hits filed as inhibitors; note: nearly all actives have a fitted effect of over 55% in size
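Chicken DT40 Tdp1-/- cells stably complemented with human TDP1 were seeded at 400 cells/well in medium containing 20 nM camptothecin, exposed to pin-transferred compounds, and grown at 37 °C for at least 48 hr. Viability was read as ATP luminescence.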
HT1080NT lethal = kills 2HG-producing HT-1080-NT fibrosarcoma cells; hit rate 1.6% among 360,000; AID 686970; HT-1080-NT fibrosarcoma viability, CellTiter-Glo ATP luminescence, 48 h; Potency, µM (top dose mostly 46.1 µM), without a hit: top-dose activity, negative = less viability, actives largely listed as cytotoxic;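 note: NT is the 2HG producing partner of a matched IDH1 knockdown line; 0% = DMSO-treated cells and -100% = media-only wells without cells; nearly all actives have a fitted effect of over 55% in size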
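Compounds were tested in concentration-response format on HT-1080-NT cells for 48 hours at 37 degrees C. Cell viability came from CellTiter-Glo luminescence; curves were classified by r2, response magnitude and activity.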
KB-V1 cytotox = kills drug-selected multidrug resistant KB-V1 cells. hit rate 3.4% among 400,000. KB-V1 MDR cells viability, CellTiter-Glo, 72 h. Potency, µM (doses to about 46.1 µM), actives largely listed as cytotoxic; note: nearly all actives have a fitted effect of over 60% in size
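Potencies derive from concentration-effect curves fitted to normalized luminescence (CellTiter-Glo) of KB-V1 cells treated for 72 h at 37 degrees C in phenol-red-free DMEM containing 10% FBS.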
DT40 TDP1 no CPT = qHTS for Inhibitors of human tyrosyl-DNA phosphodiesterase 1 (TDP1): qHTS in cells in absence of CPT; AID 686978, 2013; Potency, µM (top dose mostly 46.2 µM), without a hit: at the highest dose activity change, negative = growth inhibition, usual class: inhibitors; DT40 Tdp1-/- hTDP1 cells, no CPT, ATP luminescence, 48 h; hit rate 15% among 420,000; note: nearly all actives have a fitted effect of over 55% in size
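Stably hTDP1-transfected Tdp1-null chicken DT40 cells were treated with library compounds minus camptothecin and grown for at least 48 hr at 37 °C, after which cellular ATP was quantified by luminescence.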
* hit, by the source's call; i = inactive; ? = inconclusive; / = no result given; [ ] = remark or other dose. Calls come from the whole dose curve; as a rule, active = well fitted curve in the direction sought with a large enough effect; inconclusive = small, poorly fitted or top-dose-only effect, or another doubt; inactive = no such curve, though single readings can be large; an effect the other way counts as inactive or inconclusive. Unless noted, % is set by controls: 0 for no effect and ±100 for the full control effect; potency is the fitted concentration of half-maximal effect.

SMILES	KB-3-1 cytotox	HT1080 IDH1KD tx	DT40 TDP1 CPT	HT1080NT lethal	KB-V1 cytotox	DT40 TDP1 no CPT
O=C(NCc1ccccc1)c1nn(-c2ccccc2)nc1CO	/	/	-28%	/	/	?
CCc1ccc(CNC(=O)C2CCCN(c3nnc(C)c4c(C)n(-c5ccc(OC)cc5)nc34)C2)cc1 (stereo not given)	i	/	4.6µM*	/	?	3.3µM*
C=CC[C@H](CC(=O)OC(C)(C)C)C(=O)OC[C@@H]1CCCN1C(=O)[C@H](CC=C)CC(=O)N[C@H](CO)Cc1ccccc1	i	-2%	26µM*	0%	i	?
CCOC(=O)c1ccc(N2C(=O)c3n[nH]c(-c4ccco4)c3C2c2cccc(F)c2)cc1 (stereo not given)	i	/	18µM*	/	i	21µM*
O=c1[nH][nH]cc1C=Nc1ccc(Cl)cc1Cl	i	-5%	-2%	-1%	i	20%
CC(C)(C)c1ccc(-c2nc(C#N)c(NCc3cccnc3)o2)cc1	i	?	-27%	?	21µM*	?
Cc1cccc(C)c1-n1ncc(C(=O)NCc2ccc3c(c2)OCO3)c1C1CCN(C(=O)OC(C)(C)C)CC1	i	/	?	/	i	15µM*
CCc1cc(=O)oc2cc(OCC(=O)NCCCn3ccnc3)ccc12	i	2%	-8%	-11%	i	1%
Cc1ccc(S(=O)(=O)N2CCN(c3nc(-c4cncn4C)nc4ccccc34)CC2)cc1	/	?	20µM*	?	/	?
Cc1ccc(C)c(Cn2c3ccccc3c3cnn(CC(=O)NC4CCC(C)CC4)c(=O)c32)c1 (stereo not given)	i	/	10µM*	/	i	13µM*
COC(=O)Cn1c(=O)c2c(nc3n2CC(C)CN3CCc2ccccc2)n(C)c1=O (stereo not given)	i	15%	?	16%	i	?
COc1ccccc1C(=O)NCCC(=O)N1CCN(c2cccc(C(F)(F)F)c2)CC1	i	1%	16µM*	-3%	i	?
CCSc1ccccc1C(=O)NCc1ccco1	i	10%	0%	1%	i	2%
CCSc1nc2c(c(=O)[nH]c(=O)n2C)n1CC(O)COc1ccccc1C (stereo not given)	i	-11%	15µM*	-15%	18µM*	?
COc1ccc(-n2cc(CN3CCC(OC)CC3)c(-c3cccc(F)c3)n2)cc1	i	-3%	-1%	1%	i	1%
O=C(CCC(=O)Nc1ccc(F)cc1)N/N=C/c1ccc(O)cc1O	i	-18%	0%	-13%	i	?
Cc1cccc(NC(=O)CSc2ccc(-c3cccs3)nn2)c1C	i	-2%	1%	2%	i	-22%
COC(=O)c1sc2ccccc2c1S(=O)(=O)N1CCN(c2ccc(C(C)=O)cc2)CC1	i	/	16µM*	/	i	?
CCOC(=O)C(NC(=O)c1ccc(Cl)cc1Cl)(Nc1ccc(C)cc1)C(F)(F)F (stereo not given)	i	-6%	23µM*	-2%	i	16µM*
O=C(OCc1ccccc1)/C(=C/c1cccc2ccccc12)NC(=O)c1ccccc1	i	7%	7%	6%	i	?
Cc1ncoc1C(=O)N1CCCC(CCC(=O)NCc2ccc(F)c(F)c2)C1 (stereo not given)	i	-4%	-1%	1%	?	-15%
CC1(C)CCC(=O)N2CC[C@H]3c4cc5ccccc5nc4C[C@@H]1[C@H]32	i	13%	-7%	15%	i	-10%
C=CC[C@@H](CC(=O)OC(C)(C)C)C(=O)OC[C@@H]1CCCN1C(=O)[C@@H](CC=C)CC(=O)N[C@H](CO)Cc1ccccc1	i	-2%	23µM*	-1%	i	?
CCOC(=O)c1ccccc1NS(=O)(=O)c1ccc(C)cc1	26µM*	?	?	-25%	?	?
Cn1c(NCc2ccccc2F)nc2ccccc21	i	/	-25%	/	i	?
SMILES	KB-3-1 cytotox	HT1080 IDH1KD tx	DT40 TDP1 CPT	HT1080NT lethal	KB-V1 cytotox	DT40 TDP1 no CPT
CCC(C(=O)Nc1cccnc1)n1c(=O)[nH]c2ccccc2c1=O (stereo not given)	i	2%	13%	-1%	?	-1%
COc1ccc(CNC(=O)CCC2N=C3c4ccccc4N=C(SCc4ccccc4F)N3C2=O)cc1 (stereo not given)	i	/	?	/	i	?
COc1ccc(CCNC(=O)c2cc3cc(Cl)ccc3nc2N)cc1OC	i	18µM*	13µM*	-7%	i	8.2µM*
CCCN(CC(=O)Nc1ccccc1C)C(=O)C1CCN(c2ncnc3sc(C)c(C)c23)CC1	i	-18%	21µM*	-12%	21µM*	10µM*
Cc1ccc(NC(=O)c2ccc(CNS(=O)(=O)c3cccc(C(F)(F)F)c3)cc2)cc1	i	8%	-4%	8%	?	-8%
O=[N+]([O-])c1ccc(N2CCN(c3ccccc3Cl)CC2)cn1	5.2µM*	-4%	18µM*	1%	?	21µM*
CCC(C)NC(=O)c1cn(CC)c2ccc(S(=O)(=O)N3CCCCCC3)cc2c1=O (stereo not given)	i	3%	11%	-20%	?	?
COC(=O)c1cccc(Nc2c(-c3ccc(OC)cc3)nc3nc[nH]n23)c1	i	/	21µM*	/	i	?
Cc1nn(C(C)C(=O)NCc2ccco2)c(=O)c2nn(-c3ccccc3)c(C)c12 (stereo not given)	i	0%	-29%	-2%	i	?
Cc1noc(C)c1C(=O)N(CC(=O)Nc1ccc(Cl)c(C(F)(F)F)c1)Cc1ccco1	i	-3%	-23%	-3%	?	-27%
COc1ccc(CNC(=O)C2CCN(c3nc4ccc(C)cc4[nH]3)CC2)cc1	/	/	?	/	/	10µM*
CC(C(=O)Nc1ccncc1)(c1ccccc1)c1ccccc1	i	1%	-9%	3%	i	13%
CCC(=O)Nc1sc2c(c1C(=O)Nc1ccc(OC)cc1)CCC(C(C)(C)C)C2 (stereo not given)	i	/	2%	/	i	-1%
CCN1CCN(C(=O)CCc2nnc(CCc3ccc(OC)cc3)o2)[C@@H](C)C1=O	i	6%	1%	6%	i	3%
